Experimental data: paper PMC6792352, “Limited Chemical Structural Diversity Found to Modulate Thyroid Hormone Receptor in the Tox21 Chemical Library” (Environmental Health Perspectives, 2019)

The compounds below were run on thyroid hormone receptor (endogenous TRα and TRβ). Details: read-out: Average AC50 (uM) GH3-TRE-Antag, antagonist mode, 1 nM T3, no GH3 cytotoxicity hit, Average AC50 (uM) GH3-TRE-Antag, 24 h.
Design: species or system GH3-TRE-Luc (rat pituitary); GH3-TRE-Luc luciferase reporter, antagonist mode against 1 nM T3, loss of signal, qHTS

Row | Structure (SMILES) | AC50
1 | CCCCCCn1cc[n+](C)c1 [1-Hexyl-3-methylimidazolium tetrafluoroborate] | 56.1 µM
2 | Nc1ccc2cc3ccc(N)cc3nc2c1 [Proflavin hemisulfate] | 4.93 µM
3 | N=C(N)NC(=O)c1nc(Cl)c(N)nc1N [Amiloride] | 16.4 µM
